Shown is part of a subset that was picked to be rich in hits.
HBB splicing = hemoglobin beta splicing modulation; 65,000 tested, 0.06% active; Potency, µM (titrated, usually from 46.1 µM), for the others: top-dose activation, actives largely listed as activators; HBB splicing reporter cell assay, activation; EGFP reporter with mutant IVS2-654 intron; response scale: normalised to 500 nM splice-correcting PNA; AID 925; further: potency means the concentration at half of the fitted maximal effect; 0% is about no effect
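Compounds were applied for 2 days to HeLa EGFP-654 cells, 500/well in Optimem with 2% FCS. The reporter's EGFP is disrupted by mis-splicing of beta-globin intron IVS2-654. Readout: summed well GFP fluorescence from 488 nm laser scanning; reference was 500 nM antisense […] 654 PNA.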
CRE Fsk mod = alters forskolin-stimulated CRE reporter signaling in CHO cells. 71,000 tested, 2.5% active. Potency, µM (highest dose often 38.2 µM), without a hit: at the top dose activity change, negative = inhibition, usual class: activators. CHO CRE-bla reporter (cAMP response element driving beta-lactamase), forskolin EC10, beta-lactamase ratio; active means well fitted activation curve with a large enough effect in the signal ratio, with a control signal flat, not every such curve was filed as active; inconclusive means small, poorly fitted or top-dose-only effect, or effect the other way, or a change in a side signal; the % refers to the signal ratio; further: potency means the concentration at half of the fitted maximal effect; % of control where 0% means no effect
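Reporter-gene assay: CHO cells with beta-lactamase behind cAMP responsive elements, co-treated with compound and EC10 NKH 477 for 3 hours at 37 degrees Celsius. Activity came from the 460/530 nm CCF4 emission ratio.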
GFP derepression = epigenetic GFP locus derepression in mouse cells | mouse C127i GFP locus derepression, cytometry, 30 h | Potency, µM (highest dose often 46.1 µM), for the others: at the highest dose GFP derepression (activation) | 68,000 tested, 0.09% active; further: % of control where 0% means no effect
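Locus derepression in mouse mammary C127i cells whose integrated CMV-GFP reporter is normally silent; GFP expression after 30 h compound treatment was quantified by counting fluorescent cells.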
IkB sig inh = IkB pathway inhibition in ABC-DLBCL cells | ABC-DLBCL IkBa-CBG/CBR dual luciferase ratio, 4 h; response scale: scaled: untreated 0%, proteasome inhibitor 100% | Potency, µM (highest dose often 57.1 µM), for inactives: at the highest dose IkBa stabilization activation | 110,000 tested, 0.04% active | AID 445; active means well fitted curve in the direction sought with a large enough effect in the signal ratio, not every such curve was filed as active; inconclusive means small, poorly fitted or top-dose-only effect, or a change in a side signal; the % refers to the signal ratio;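 further: potency means the concentration at half of the fitted maximal effect; the direction sought is a rising ratio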
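In this assay, an IκBα–CBG68 fusion accumulates when IKK-driven degradation is blocked; native CBR normalizes for cell number. OCI-Ly3 cells were treated 4 h with compound and doxycycline, then green and red light read after Chroma-Glo addition.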
ERK AVP block = vasopressin-driven ERK pathway inhibition; AID 995; HEK293-V1b, vasopressin-stimulated pERK AlphaScreen; 72,000 tested, 0.99% active; Potency, µM (top dose mostly 57.5 µM), inactives show top-dose activity, negative = inhibition, usual class: inhibitors; further: potency means the concentration at half of the fitted maximal effect; on the % scale 0 is the no-effect control and ±100 the full control effect; nearly all actives have a fitted effect of over 55% in size
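Overnight-seeded V1b-HEK293 cells in 1% FBS got compound, then vasopressin (25 nM final, 5 min, 37C), then lysis buffer. AlphaScreen detection of phospho-ERK; activity normalized to basal and full-stimulation controls.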
* marks the source's active call; other numbers are inactive results; ? = inconclusive; · = no result shown; [ ] = remark or other dose. Unless noted, the call rests on the fitted dose curve; in most records, active means well fitted curve in the direction sought with a large enough effect; inconclusive means small, poorly fitted or top-dose-only effect, or another doubt; inactive means no such curve, though single readings can be large; an effect the other way counts as inactive or inconclusive.

SMILES	HBB splicing	CRE Fsk mod	GFP derepression	IkB sig inh	ERK AVP block
COc1ccc(-c2n[nH]c(C)c2-c2ccc(Cl)cc2)c(O)c1OC	-1%	?	0%	?	25µM*
CCNc1ncc2ncc(=O)n(C[C@H]3CCCO3)c2n1	-1%	-21%	0%[9.22 µM]	1%[11.4 µM]	-17%
CC(=O)N1CC2(CC2)CC1c1ccccc1 (configuration not stated)	2%	3.2µM*	·	·	5%
COCCn1c(=O)c(-c2cccc(C#N)c2)nc2cnc(N3CCN(C)CC3)nc21	2%	13µM*	-3%[9.22 µM]	3%[11.4 µM]	-26%
CC(C)CCSc1nc2c(c(=O)[nH]c(=O)n2C)n1CCCc1ccccc1	0%	3.2µM*	·	2%	·
Nc1nc2c(c(=O)[nH]1)CN(c1ccc(S(N)(=O)=O)cc1)CN2	1%[9.22 µM]	0%[7.6 µM]	3%[9.22 µM]	0%[11.4 µM]	6%[11.5 µM]
O=C(CSc1nc2ccccc2c(=O)[nH]1)c1ccc(O)c(O)c1	-1%	15%	2%	-1%	16µM*
COc1ccccc1-c1nnc2sc(-c3cnccn3)nn12	-1%	?	-3%	11%	-18%
O=C(Nc1ccc(N2CCN(C(=O)c3ccccc3)CC2)cc1)c1cc2ccccc2o1	9%	?	0%	-1%	1µM*
COc1ccc2cc3cc(C(=O)NCCc4ccc(OC)c(OC)c4)oc3nc2c1	0%	3.2µM*	3%	?	13%
Cc1cc(C)n2nc(SCc3nc4ccccc4[nH]3)nc2n1	0%	0.79µM*	·	2%	·
Cc1ccc(C(=O)C(C)CN2CCCCC2)cc1 (configuration not stated)	·	·	·	·	14%
Cc1nn(-c2ccccc2)c2sc(C(=O)n3cccn3)cc12	0%	?	-4%	-3%	-11%
CCOc1ccc(Nc2cc(C)nc(-n3nc(C)cc3C)n2)cc1	9%[0.369 µM]	13µM*	16µM*	2%	?
CCOC(=O)c1c(C)[nH]c(C(=O)CSc2ccccc2)c1C	-5%	12%	0%	-2%	1%
Cc1ccc(C)c2nc(N3CCCC3)c(C#N)cc12	·	10µM*	2%	0%	-2%
Cc1noc(C)c1-c1nc(NCc2cccnc2)c2ccccc2n1	2%	13µM*	2%[9.22 µM]	4%[11.4 µM]	2%
COc1ncc2nc(CCc3ccccc3)c(=O)n(CCC#N)c2n1	1%	?	5%[9.22 µM]	-1%[11.4 µM]	?
COc1ccc(OC)c(C2CC(=O)c3c([nH]c(C(=O)OC(C)C)c3C)C2)c1 (configuration not stated)	2%	3.2µM*	·	?	-26%
CCOc1ccc(NCC2CCOC(C)(C)C2)cc1 (configuration not stated)	-1%	3.2µM*	3%	2%	?
COc1ccc(C2=Nn3c(nnc3-c3cccnc3)SC2)cc1	3%	10µM*	-3%	4%	-26%
COc1cccc(C(=O)NC(=O)Nc2ccc(-n3nc(C(F)(F)F)cc3C(F)(F)F)cc2)c1	·	·	·	-2%	·
CCOC(=O)C(C)Sc1nc2c(cnn2-c2ccc(C)cc2)c(=O)[nH]1 (configuration not stated)	-1%	?	-1%	-1%	28%
O=c1c2c3nc4ccccc4nc3n(/N=C/c3cccs3)c2ncn1-c1ccccc1	0%[0.369 µM]	5µM*	-2%	0%	-15%
O=C(CSc1nc2ncccc2o1)Nc1ccc(Cl)cc1F	·	·	·	-1%	·
SMILES	HBB splicing	CRE Fsk mod	GFP derepression	IkB sig inh	ERK AVP block
CCOC(=O)c1ccccc1NC(=O)Nc1cc2c(cc1N1CCCCC1)n(C)c(=O)n2C	·	·	·	-2%	·
CCOc1ccccc1-c1nc(Cn2c(=O)cc(C)c3c(C)nn(-c4ccccc4)c32)c(C)o1	·	·	·	-2%	·
CCc1cccc(NC(=O)COC(=O)c2cn(CC)c3nc(C)ccc3c2=O)c1	·	·	·	-1%	·
Cc1cc(C)c(Nc2nn3c(=O)c4cc5c(cc4nc3s2)OCO5)c(C)c1	·	·	·	23%	·
O=C(c1ccccc1)N1CCN(c2ccc(NCc3ccc4c(c3)OCO4)cc2)CC1	-1%	-12%	-3%	?	20µM*
Nc1c(C(=O)Nc2ccccc2)sc2nc(-c3ccco3)ccc12	1%[1.84 µM]	?	4%	?	32µM*
O=C(COC(=O)c1cccc(NC(=O)c2ccco2)c1)c1ccc(Br)cc1	-1%[0.0738 µM]	?	-4%	?	16µM*
CCOC(=O)c1c(-c2cccs2)csc1NC(=O)CN1CC(C)OC(C)C1 (configuration not stated)	0%[57.5 µM]	2.5µM*	0%	?	11%
CC(=O)Cc1nsc(NC(=O)c2ccc(-c3cc(C(F)(F)F)ccc3Cl)o2)n1	-1%	0.63µM*	0%	0%	-11%
O=C(Nc1ccc2c(c1)OCO2)c1cnn2c(C(F)(F)F)cc(-c3ccco3)nc12	4%	5µM*	2%	-1%	-19%
CC(C)Sc1nc2c(c(=O)[nH]c(=O)n2C)n1CCc1ccccc1	0%[57.5 µM]	?	-4%	0%	-21%
COc1cc(C)c(C(C)C)cc1S(=O)(=O)N1CCN(C)CC1	-1%	5%	-1%	-2%	20%
CCCOC(=O)c1ccc(OCC(O)Cn2c(C)nc3ccccc32)cc1 (configuration not stated)	0%	-13%	-2%	?	13µM*
CCn1cc(C(=O)OCc2cccc(Br)c2)c(=O)c2ccc(C)nc21	3%	?	4%	-3%	-4%
COc1ccc2oc(-c3ccc(O)cc3)cc(=O)c2c1	·	16µM*	0%[9.22 µM]	0%[11.4 µM]	40µM*
Cc1nnc2n(C3CCCCC3)c(=O)c3c4c(sc3n12)COC(C)(C)C4	·	·	-2%[20.6 µM]	·	·
Nc1ccc(-c2nc3ccc(-c4nc5ccccc5o4)cc3[nH]2)cc1	0%	13µM*	0%	4%	16%
CN(C)c1ccc(-c2nn3c(-c4ccccc4Cl)nnc3s2)cc1	1%	2.5µM*	-3%	-1%	-13%
COc1ccc(Oc2ncc3ncc(=O)n(Cc4ccc(F)cc4)c3n2)cc1	-2%	?	2%[9.22 µM]	-1%[11.4 µM]	?
Cc1nc2oc3c(NCc4ccccc4)ncnc3c2c2c1COC(C)(C)C2	-2%[57.5 µM]	5µM*	-2%	-2%	?
COc1ccc(OC)c(-c2cc(C(=O)Nc3c(C)nn(Cc4ccccc4Cl)c3C)no2)c1	-2%	2.5µM*	-1%	0%	12%
C=CCn1c(=N)c(C(=O)NCCCOC)cc2c(=O)n3cccc(C)c3nc21	-3%	13µM*	9%	-4%	?
O=C(c1oc2ccccc2c1CSCc1ccccc1)N1CCN(c2ncccn2)CC1	0%[57.5 µM]	?	3%	?	5µM*
COc1cccc(-c2nn(C)c3sc(C(=O)N4CCOCC4)cc23)c1	-1%	10µM*	10%	0%	4%
